Compound activity (PubChem)
TRPML1 blocker – human mucolipin-1 channel inhibition. Q9GZU1. TRPML1-inducible cells, Ca2+ dye fluorescence, FDSS; stronger effect = lower value; inhibition of EC80 agonist-evoked calcium signal. activity change, negative = inhibition, % (concentration not given with the values). 0.02% of 390,000 active. AID 624415; in the data active means activity change below about -50%; inconclusive means between about -30% and that limit;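 further: stimulus is agonist 54-4 at its EC80 concentration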
Target sequence (Q9GZU1 whole entry, looked up): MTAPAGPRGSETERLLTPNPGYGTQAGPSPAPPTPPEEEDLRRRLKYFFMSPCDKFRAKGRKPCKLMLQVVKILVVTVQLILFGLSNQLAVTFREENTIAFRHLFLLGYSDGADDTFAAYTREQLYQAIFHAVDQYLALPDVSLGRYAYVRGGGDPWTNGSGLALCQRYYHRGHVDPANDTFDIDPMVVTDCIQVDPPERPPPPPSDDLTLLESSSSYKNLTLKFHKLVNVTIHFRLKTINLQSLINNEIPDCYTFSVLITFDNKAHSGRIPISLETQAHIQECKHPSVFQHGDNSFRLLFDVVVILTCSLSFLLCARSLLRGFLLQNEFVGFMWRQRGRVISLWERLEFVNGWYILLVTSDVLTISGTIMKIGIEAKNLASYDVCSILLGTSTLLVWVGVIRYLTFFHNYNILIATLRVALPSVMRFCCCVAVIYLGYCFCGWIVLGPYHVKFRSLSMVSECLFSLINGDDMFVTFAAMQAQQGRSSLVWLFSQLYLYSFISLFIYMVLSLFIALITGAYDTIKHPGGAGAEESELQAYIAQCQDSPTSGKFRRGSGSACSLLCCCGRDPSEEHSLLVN
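Tet-induced TRPML1-DL cells loaded with Ca8 no-wash calcium dye were read kinetically on FDSS. Compound addition was followed by EC80 agonist 54-4 (4 uM final); inhibition was read over 110 s.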
TRHR enhancer – TRH receptor (human) allosteric enhancement | TRHR cells, fluo-8 calcium fluorescence, EC20 TRH enhancement | enhancement, % at 2 µM | 0.66% of 360,000 active; in the data active means enhancement above about 30%
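TRHR-expressing cells loaded with fluo-8 calcium dye were read kinetically (ex 480/em 530) during compound addition, then stimulated with an EC20 of TRH (10 nM final). Enhancement of the Gq-mediated intracellular calcium response was scored.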
Glioma ERSR ind – ER stress response induction in glioma; U87-MG GRP78 promoter luciferase reporter, 16 h; Potency, µM, hits mostly activators; AID 602332; 0.02% of 420,000 active; active means well fitted activation curve with a large enough effect; inconclusive means small, poorly fitted or top-dose-only effect; inactive means no such curve, though single readings can be large or run the other way; further: series mostly up to about 76 µM; nearly all actives have a fitted effect of over 35% in size
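Stably transfected U87-MG human glioma cells carrying a GRP78-based luminescent sensor were seeded at 1000 cells/well, pin-dosed with compounds and incubated 16 h. Luciferase reagent was then added, and end-point luminescence was read after 10 min at room temperature.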
TRHR ag – agonists of human TRH receptor. activation, % at 2 µM. 0.18% of 360,000 active. TRHR cells, calcium flux fluo-8, FDSS agonist mode. AID 493084. P34981; in the data active means activation above about 30%
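TRHR-expressing cells loaded with fluo-8 calcium dye; 23 nL library compound pin-transferred, kinetic FDSS fluorescence (Ex 480/Em 530) recorded about 180 s for agonist-induced calcium release, before a 10 nM TRH EC20 addition for potentiator mode.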
TRPML1 agonist – activates the human TRPML1 channel; TRPML1-expressing cells, Ca2+ dye fluorescence, FDSS; activation, % (test concentration not listed); 0.12% of 410,000 active; AID 624414; in the data active means activation above about 50%; inconclusive means mostly about 30% to 49%
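Tetracycline-induced TRPML1-DL cells are seeded and incubated overnight before loading with a no-wash Ca2+ dye and quencher. Agonist activity is taken from the 110 s fluorescence read following compound pin-transfer on an FDSS, before EC80 54-4 challenge.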
A number is an active result; ! = a repeat was not active. In the library only some 0.8% were active in any assay of this set; here they are far more common.

Screening CCn1cc(/C=C/C(=O)Nc2c(C)nn(Cc3ccccc3)c2C)cn1 returned TRPML1 blocker inconclusive, TRHR enhancer 34.6, Glioma ERSR ind inactive, TRHR ag inactive and TRPML1 agonist inactive.
Screening CCCCOC(=O)c1ccc(NC(=O)/C(C#N)=C/c2ccc(-c3ccccc3)o2)cc1 returned TRPML1 blocker inactive, TRHR enhancer inactive, Glioma ERSR ind inactive, TRHR ag 47.3 and TRPML1 agonist inactive.
CCOC(=O)[C@H](CCc1ccccc1)NC(C)C(=O)N1CC2(CC1C(=O)O)SCCS2 (some centres not stated) was read as Glioma ERSR ind inactive.
CCCCCCc1cc2cc(-c3cn4c(n3)sc3cc(OC)ccc34)c(=O)oc2cc1O was read as TRPML1 blocker -70.7, TRHR enhancer inactive, Glioma ERSR ind inactive, TRHR ag inactive and TRPML1 agonist inactive.
For CCCC(=O)c1ccc(N2CCN(C(=O)c3cccs3)CC2)c(F)c1 the results were TRPML1 blocker inactive, TRHR enhancer inactive, Glioma ERSR ind inactive, TRHR ag inactive and TRPML1 agonist inactive.
`COCc1c(C(=O)N2CCCC(C)C2)cnn1-c1nccc(-c2cc(C)sc2C)n1` (configuration not stated) gave Glioma ERSR ind inactive.
For CO[C@H]1[C@H](NC(=O)c2cccs2)c2ccccc2C12CCN(Cc1cccn1-c1cccnc1)CC2 the results were Glioma ERSR ind inactive.
For O=C(Nc1c[nH]c2c(Cl)cccc2c1=O)N1CCN(c2ccccn2)CC1 the results were TRPML1 blocker inactive, TRHR enhancer 31.5, Glioma ERSR ind inactive, TRHR ag inactive and TRPML1 agonist inactive.
Screening Fc1ccc(Nc2c(-c3ccco3)nc3ccccn23)cc1 returned TRPML1 blocker inactive, TRHR enhancer 31.1!, Glioma ERSR ind inactive, TRHR ag inactive and TRPML1 agonist inactive.
Screening O=S(=O)(c1ccc2c(c1)OCCO2)N1CCN(S(=O)(=O)c2cccs2)CC1 returned TRHR enhancer inactive and TRHR ag inactive.
`C=CCNC(=O)CC(=O)N/N=C/c1ccccc1F` gave TRPML1 blocker inactive, TRHR enhancer 32.1, Glioma ERSR ind inactive, TRHR ag inactive and TRPML1 agonist inactive.
CN(C)c1ccc(/C=C(/C(=O)c2ccc(Cl)cc2Cl)n2cncn2)cc1 was read as TRPML1 blocker inactive, TRHR enhancer inactive, Glioma ERSR ind inactive, TRHR ag 74.9 and TRPML1 agonist inconclusive.
For Cc1cc(OCC(=O)Nc2nnc(C3CC3)s2)ccc1C(C)C the results were TRPML1 blocker inactive, TRHR enhancer 35.9, Glioma ERSR ind inactive, TRHR ag inactive and TRPML1 agonist inactive.
O=C(CO)N/N=C/c1ccccc1F was read as TRPML1 blocker inactive, TRHR enhancer inactive, Glioma ERSR ind inactive, TRHR ag inactive and TRPML1 agonist inactive.
For CC(C)N1CCN(Cc2cccn2-c2nccs2)CC1CCO (configuration not stated) the results were TRPML1 blocker inactive, TRHR enhancer 35.6, Glioma ERSR ind inactive, TRHR ag inactive and TRPML1 agonist inactive.
CC(=O)N1CCc2c(sc3c2c(=O)n(-c2ccccc2C)c(=O)n3CC(=O)Nc2ccccc2)C1 was read as TRPML1 blocker inactive, TRHR enhancer 48.4, Glioma ERSR ind inactive, TRHR ag inactive and TRPML1 agonist inactive.
`O=C(C1=NN(c2ccccc2)C2C(=O)N(c3ccccc3Cl)C(=O)C12)c1ccccc1` (configuration not stated) gave TRPML1 blocker inactive, TRHR enhancer inactive, Glioma ERSR ind inactive, TRHR ag 58.2 and TRPML1 agonist inconclusive.
`COc1cccc(CN(C)C(=O)c2cnn(-c3nccc(-c4ccc5c(c4)OCO5)n3)c2C)c1` gave Glioma ERSR ind inactive.
For Cc1c(C(=O)NCC2(c3ccccc3)CCOCC2)cnn1-c1nccc(-c2ccco2)n1 the results were Glioma ERSR ind inactive.
For CCOC(=O)C(Cc1ccccc1)C(=O)Nc1ccc(N(CC)CC)cc1 (configuration not stated) the results were TRPML1 blocker inactive, TRHR enhancer inactive, Glioma ERSR ind inactive, TRHR ag inactive and TRPML1 agonist inactive.
Cc1ccc(N2CCN(C(=S)Nc3ccc(Cl)cc3)CC2)cc1 was read as TRPML1 blocker inactive, TRHR enhancer inactive, Glioma ERSR ind inactive, TRHR ag inactive and TRPML1 agonist inactive.
